Source: PubChem BioAssay
SARS PLP yeast – SARS-CoV PLP inhibition in yeast; S. cerevisiae expressing SARS-CoV PLpro, growth rescue; AID 485353; Potency, µM (titrated, usually from 32.9 µM), most hits filed as activators; hit rate 0.19% among 330,000; calls by dose curve; also: nearly all actives have a fitted effect of over 55% in size
Pf growth 96h – P. falciparum growth inhibition at 96 hour, primary screen for plastid delayed-death inhibitors; P. falciparum luciferase reporter growth, 96 h; Potency, µM (doses to about 28.7 µM), actives largely listed as inhibitors; hit rate 6.9% among 320,000; AID 504834
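Plates of compound plus infected erythrocytes (2% hematocrit, 0.05% parasitemia final) incubate 96 hours, 37 C, 5% CO2. Detection reagent added; reduced luminescence from the parasites' luciferase reporter flags inhibition.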
NS1 function inh – inhibitors of influenza NS1 protein function | Potency, µM (series often up to 46.1 µM) | hit rate 0.4% among 270,000; calls by dose curve; also: actives are rising curves; nearly all actives have a fitted effect of over 50% in size
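A cell-based growth assay was used: compounds that relieve NS1-induced slow growth of budding yeast raise OD600. Assay medium was yeast nitrogen base with ammonium sulphate and -URA supplement, pH 6.0, with 2% galactose.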
RE007 growth inh – less growth of the S. pombe RE007 Vpr strain; S. pombe RE007 Vpr strain, BacTiter-Glo ATP luminescence, 24 h; Potency, µM (top dose mostly 92.2 µM), hits mostly inhibitors; hit rate 0.21% among 360,000; AID 651644; active = well fitted falling curve with a large enough effect; inconclusive = small, poorly fitted or top-dose-only effect; inactive = no such curve, though single readings can be large or run the other way; also: nearly all actives have a fitted effect of over 50% in size
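Fission yeast RE007 carrying one integrated HIV-1 vpr copy, seeded at OD 0.01 in PMG+AL medium with 23 nL pinned compound. Grown 24 h at 30 degrees; viability read by BacTiter-Glo luminescence after 5 min.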
Pf growth 48h – P. falciparum growth inhibition at 48 hours (one generation) | P. falciparum luciferase growth in erythrocytes, 48 h | Potency, µM (top dose mostly 28.7 µM), usual class: inhibitors | hit rate 5.9% among 310,000
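Luciferase-expressing P. falciparum in infected erythrocytes (2% hematocrit, 0.1% parasitemia final) in RPMI 1640/0.5% Albumax were exposed to compound for 48 hours at 37 C, 5% CO2; growth read as luminescence.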
Each line names hits and unclear results; the compound was inactive in the other large screens. Most compounds without a hit are left out; they make up all but 9.5% or so of the library. Unless noted, calls follow the shape of the dose curve; as a rule, active = well fitted inhibition curve with a large enough effect; inconclusive = small, poorly fitted or top-dose-only effect, or another doubt; inactive = no such curve, though single readings can be large or run the other way.

CSCCNC(=O)Nc1c(-c2c(Cl)cccc2Cl)noc1C	none
CC1=C(C#N)C(C)(C)C(C#N)=C(C)N1	none (no result: SARS PLP yeast, Pf growth 96h, NS1 function inh, Pf growth 48h)
CCOc1ccc(CSc2nc(C)cc(COC)c2C#N)cc1OCC	Pf growth 48h 13µM
CCc1ccccc1NC(=O)C1CCCN(S(=O)(=O)c2ccc3c(c2)CC(C)N3C(C)=O)C1 (stereo not given)	Pf growth 96h 13µM, Pf growth 48h inconclusive
Cc1nn(-c2ccccc2)c(C)c1NC(=O)COc1ccc(Br)cc1Cl	Pf growth 96h inconclusive
O=C(Nc1ccc(Cl)cc1)Nc1ccc2c(c1)N1CCN=C1S2	Pf growth 96h 2.1µM, Pf growth 48h 0.74µM
CCN(C(=O)COC(=O)c1cc(=O)[nH]c2ccccc12)C1CCS(=O)(=O)C1 (stereo not given)	Pf growth 96h inconclusive, Pf growth 48h inconclusive
CCOc1cccc2cc(C(=O)NCc3cccnc3)c(=O)oc12	Pf growth 96h 2.3µM
Cc1ccc(C)c(NC(=O)c2ccccc2C(=O)c2ccccc2)c1	Pf growth 48h inconclusive (no result: NS1 function inh, RE007 growth inh)
C/C(=N\NC(=S)NC1CCCCC1)c1cccc(C(F)(F)F)c1	Pf growth 96h inconclusive, Pf growth 48h 3.7µM
O=C(Nc1cccc(F)c1)/C(=C\c1cccnc1)NC(=O)c1ccco1	none
Cc1ccccc1NC(=O)C1CCCN(c2ncnc3onc(-c4ccc(F)cc4)c23)C1 (stereo not given)	Pf growth 48h 9.3µM (no result: SARS PLP yeast)
Cc1cc(C(=O)NNC(=O)c2sccc2C)c(C)o1	none (no result: NS1 function inh)
COc1ccc(CNC(=O)C2CC(=O)N(C3CCCC3)C2)cc1 (stereo not given)	none
O=C(Nc1ccc(Cl)cc1)c1cccs1	RE007 growth inh inconclusive (no result: SARS PLP yeast)
CCOc1cc(O)c(-c2[nH]ncc2-c2nc(C)cs2)cc1CC	Pf growth 96h inconclusive, Pf growth 48h 14.7µM
Oc1ccc2ccccc2c1/C=N/Nc1ccccc1	Pf growth 96h inconclusive
O=C(NC(NC(=S)N1CCOCC1)C(Cl)(Cl)Cl)c1cccc2ccccc12 (stereo not given)	Pf growth 48h 2.9µM
Cc1ccc(S(=O)(=O)N2CCC(=O)N([C@H](COCc3cccc(Cl)c3)Cc3ccccc3)CC2)cc1	none (no result: SARS PLP yeast, Pf growth 96h, NS1 function inh, Pf growth 48h)
CCOc1cc2c(cc1OCC)-n1cccc1C(c1ccc(OC(F)F)cc1)NC2 (stereo not given)	Pf growth 48h 13.1µM
CCN(CC(=O)Nc1cc(S(=O)(=O)N2CCOCC2)ccc1Cl)Cc1ccccc1	Pf growth 96h 12µM, Pf growth 48h 12µM (no result: NS1 function inh)
CCC(C)c1ccccc1N1CC(C(=O)Nc2cc(S(=O)(=O)N3CCOCC3)ccc2OC)CC1=O (stereo not given)	none (no result: SARS PLP yeast, Pf growth 96h, NS1 function inh, Pf growth 48h)
CCCC(C(=O)Nc1ccc(C)c(S(=O)(=O)N2CCOCC2)c1)c1ccccc1 (stereo not given)	Pf growth 96h inconclusive, Pf growth 48h 10.4µM (no result: NS1 function inh)
O=C(NCC1COc2ccccc2O1)c1cccc(S(=O)(=O)N2CCOCC2)c1 (stereo not given)	Pf growth 96h inconclusive (no result: NS1 function inh)
CS(=O)(=O)N(Cc1ccc(C(=O)NCCSc2ccccn2)cc1)c1ccccc1	Pf growth 96h inconclusive
Cc1ccc(-n2nc3c(=O)n(C(C)C(=O)NCc4ccc(Cl)cc4)nc(C)c3c2C)cc1 (stereo not given)	Pf growth 96h 1.7µM, Pf growth 48h inconclusive
CC(C)(C)OC(=O)NCCCCCO	none (no result: SARS PLP yeast, NS1 function inh)
CC(C)CC1Nc2ncnc(N3CCN(c4ccccc4)CC3)c2N(Cc2ccccc2)C1=O (stereo not given)	Pf growth 96h 12µM, Pf growth 48h 10µM (no result: NS1 function inh)
CCN1C[C@@H]2[C@@H]3C(=O)N(C)C(=O)[C@@H]3[C@](C)(C1=O)N2C(=O)c1ccc(Cl)c(Cl)c1	none (no result: SARS PLP yeast, Pf growth 96h, NS1 function inh, Pf growth 48h)
C/C(=N\NC(=O)c1ccc(Cl)c(Cl)c1)c1ccccn1	Pf growth 96h inconclusive, RE007 growth inh inconclusive, Pf growth 48h 0.59µM
CC1=C(C(=O)Nc2cccnc2)C(c2cccnc2)n2nc(-c3cccs3)nc2N1 (stereo not given)	Pf growth 96h 9.3µM
CN(C)c1ccc(C2N(c3ccc(F)cc3)C(=O)C3CCCN32)cc1 (stereo not given)	none (no result: Pf growth 48h)
COC(=O)CCCCCCCCCC[N+]1(C)CCCCC1	Pf growth 48h 3.7µM
CCC(C)Sc1cc(-c2nc3ccccn3c2NC2CCCCC2)ccc1OC (stereo not given)	Pf growth 96h inconclusive, RE007 growth inh inconclusive, Pf growth 48h 4.1µM (no result: NS1 function inh)
O=C(CCNC(=O)c1ccc(Cl)cc1)NCC(c1ccco1)N1CCCC1 (stereo not given)	Pf growth 96h inconclusive, Pf growth 48h 12µM (no result: NS1 function inh)
COc1cc(/C=C/c2ccc3cccc(O)c3n2)c(Br)cc1O	Pf growth 48h inconclusive (no result: RE007 growth inh)
COc1ccc(CCNC(=O)CCc2cn(C)c3ccccc23)c(OC)c1OC	Pf growth 96h inconclusive, Pf growth 48h 12µM
N[C@@H](Cc1ccnnc1)C(=O)O	none (no result: SARS PLP yeast, Pf growth 96h, RE007 growth inh, Pf growth 48h)
Cc1ccc(S(=O)(=O)N2CCC(=O)N(C(COCc3cccc(C(F)(F)F)c3)Cc3ccccc3)CC2)cc1 (stereo not given)	Pf growth 96h 6.57µM, Pf growth 48h inconclusive
S=C(NCCSCc1ccc(Cl)cc1Cl)Nc1ccccc1	Pf growth 96h inconclusive, RE007 growth inh inconclusive, Pf growth 48h inconclusive
CN(Cc1ccccc1OCCO)CC1CCCN(CCc2ccc(Cl)cc2)C1 (stereo not given)	Pf growth 96h inconclusive, Pf growth 48h inconclusive
Cc1oc2c(CN3CCCC3)c(O)ccc2c(=O)c1-c1ccc(Cl)cc1	Pf growth 48h inconclusive
COCCc1nnc(NC(=O)C23CC4CC(CC(C4)C2)C3)s1	Pf growth 96h inconclusive
CCCCCCCC(=O)Nc1cc(C(=O)NCc2ccc(C)cc2)ccc1N1CCC2(CC1)CC(c1cccc(Br)c1)=NO2	none (no result: NS1 function inh)
[N-]=[N+]=Nc1ccc(C(=O)CSC[C@H](NC(=O)CC[C@H](N)C(=O)O)C(=O)NCC(=O)O)cc1	none (no result: SARS PLP yeast, Pf growth 96h, RE007 growth inh, Pf growth 48h)
COc1ccc(-c2nnc3n(CCc4ccccc4)c(=O)c4ccccc4n23)c(OC)c1	Pf growth 96h 4.7µM, Pf growth 48h 13µM
CC(C)(C)OC(=O)NCCCCCNC(=O)c1[nH]cnc1C(=O)Nc1cc(Br)ccc1F	none (no result: SARS PLP yeast, Pf growth 96h, NS1 function inh, Pf growth 48h)
